# TIM10 inh: TIM10 yeast growth inhibition; S. cerevisiae TIM10 strain growth, BacTiter-Glo luminescence, 24 h; inhibition, % at 10 µM; 1.4% of 330,000 active;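 active = inhibition of 40% or more at the single tested concentration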;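 also: wild-type TIM10 isogenic control strain grown at permissive 25 °C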
# PfHsp90 set2: inhibits growth of yeast expressing Plasmodium falciparum Hsp90; inhibition, % at 9.4 µM; 0.32% of 310,000 active; S. cerevisiae expressing PfHsp90, BacTiter-Glo ATP, 48 h; yeast lacking PDR1 and PDR3 efflux regulators;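 active = every replicate shows inhibition above about 80%, whatever the replicate mean, limit read from the data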;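 also: 0% = DMSO neutral controls and 100% = 20 µM radicicol positive controls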
# tim23-1 inh: growth inhibitors of tim23-1 mutant yeast | 1.3% of 330,000 active | AID 463212 | inhibition, % at 20 µM | S. cerevisiae tim23-1 growth, BacTiter-Glo luminescence, 24 h;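 active = growth inhibition of the mutant yeast at or above 50%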;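 also: temperature-sensitive mutant grown at 25 °C; plate controls were DMSO-treated mutant yeast for no effect and medium wells lacking yeast for full effect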
# SKKanGAS inh: inhibitors of SKKanGAS S. pyogenes growth in kanamycin (SK-promoter or general growth effect); inhibition, % at 7.5 µM; BacTiter-Glo, 6 h; 1.3% of 300,000 active;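 active = mean replicate score, as percent of positive control median, at least 50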;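 also: strain carries kanamycin resistance gene driven by streptokinase promoter and grows in 40 µg/ml kanamycin; loss of luminescence reflects streptokinase promoter inhibition or plain growth inhibition; 0% = median of DMSO wells and 100% = positive control at its reference dose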
# NALP3 yeast inh: inhibitors of NALP3 inflammasome in yeast; Yeast reconstituted NLRP3/ASC/caspase-1, beta-gal luminescence, 24 h; inhibition, % at 10 µM; 0.39% of 330,000 active;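 active = inhibition of 50% or more; inactive = inhibition below 50%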;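 also: plate controls were induced DMSO wells for no effect and uninduced yeast grown without galactose for full effect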
# tim10-1 inh: inhibits growth of tim10-1 mutant yeast. S. cerevisiae tim10-1 ts strain growth, BacTiter-Glo, 24 h. inhibition, % at 20 µM. 2.2% of 330,000 active. AID 463190;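 active = inhibition of at least 40%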;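 also: mutant grown at 25 °C; 0% = DMSO wells with yeast and 100% = wells holding no yeast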
# tim10-1 confirm: tim10-1 yeast growth inhibition, confirmed. shares compounds with tim10-1 inh. S. cerevisiae tim10-1 ts strain growth, BacTiter-Glo, 24 h. inhibition, % at 20 µM. 56% of 7,400 active. AID 463213;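 active = inhibition of yeast growth at or above a set limit in either of two repeat tests at 20 µM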;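 also: tim10-1 mutant grown at permissive 25 °C to find synthetic lethal compounds; 0% = DMSO yeast wells and 100% = medium wells without yeast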
# TIM10 conf: TIM10 yeast growth inhibition, confirmed; shares compounds with TIM10 inh; S. cerevisiae tim10 strain growth, BacTiter-Glo luminescence, 24 h; inhibition, % at 10 µM; 63% of 4,600 active; AID 463215;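 active = inhibition of yeast growth at or above a set limit in either of two replicates at 10 µM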;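 also: this counterscreen used the strain with wild-type TIM10; 0% = yeast with DMSO and 100% = medium wells lacking yeast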
# tim23-1 confirm: tim23-1 yeast growth inhibition, confirmed. 83% of 4,400 active. inhibition, % at 20 µM. shares compounds with tim23-1 inh. S. cerevisiae tim23-1 growth, BacTiter-Glo luminescence, 24 h;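 active = inhibition above about 39% in either of two replicate wells at 20 µM, limit read from the data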;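 also: temperature-sensitive tim23-1 mutant grown at 25 °C; 0% = DMSO wells with yeast and 100% = medium wells without yeast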
# The depositor's hits bear a star; · = no result given. Most compounds without a hit are left out; they make up all but 4.6% or so of the library.
SMILES,TIM10 inh,PfHsp90 set2,tim23-1 inh,SKKanGAS inh,NALP3 yeast inh,tim10-1 inh,tim10-1 confirm,tim23-1 confirm,others
O=C(Nc1c(C(=O)N2CCOCC2)cnn1-c1ccccc1)c1ccc(F)cc1,-2.2,-1.1,-10.5,-3.8,-3.1,-4.0,·,·,
COc1ccc(-c2nn3c(-c4ccccc4)nnc3s2)cc1,32.1,-11.1,27.8,8.6,38.7,39.5,·,·,
CCCCOC(=O)c1ccc(O)cc1,-4.5,-10.2,4.4,7.9,12.1,5.9,·,·,
O=C1C(SCCO)=C(SCCO)C(=O)c2ccccc21,52.1*,-6.5,79.9*,·,32.4,85.6*,92.8*,75.4*,TIM10 conf=38.0*
C[C@H]1c2cccc(O)c2C(O)=C2C(=O)C3(O)C(O)=C(C(N)=O)C(=O)[C@@H](N(C)C)[C@@H]3[C@@H](O)[C@@H]21 (stereo partly drawn),-3.0,-1.1,14.3,·,15.9,6.4,·,·,
CN1CCN(C(=O)c2ccc3c(c2)N(C)C(=O)/C(=C/c2cccc(Cl)c2)S3)CC1,24.4,1.6,28.7,36.9,12.1,33.7,·,·,
CN(C)c1ccc(N=Nc2nc3ccccc3n2C)cc1,81.9*,-30.2,86.5*,13.0,36.5,64.6*,74.2*,82.2*,TIM10 conf=73.2*
NS(=O)(=O)c1ccc(CCNS(=O)(=O)c2cccc3nsnc23)cc1,-17.3,14.6,-2.1,4.9,2.0,-2.4,·,·,
CC(C)(C)C(=O)/C(=C/c1ccc(Cl)cc1)n1cncn1,37.1,-21.6,51.9*,-1.0,24.9,50.8*,35.0*,34.3,
COc1ccc2oc(C(=O)N(Cc3ccco3)Cc3cccs3)c(C)c2c1,-9.2,14.7,14.4,16.8,24.2,2.7,·,·,
CC(C)c1cc(C(=O)NNC(=S)NCc2ccco2)c(O)c(C(C)C)c1,57.0*,-20.7,54.3*,19.9,8.2,55.3*,56.9*,65.8*,TIM10 conf=6.6
CC(C)Cn1nc(C(=O)Nc2nnc(C3CC3)s2)c2ccccc2c1=O,20.1,-17.5,52.0*,·,26.2,47.3*,29.1*,41.2*,
Cc1ccc(N=Nc2c(N)n[nH]c2N)cc1,4.8,-4.0,3.1,-2.9,12.2,4.4,·,·,
CCN(CC)c1ccc(/C=N/NC(=O)c2nnn(-c3nonc3N)c2C(C)C)c(O)c1,60.3*,22.8,61.9*,58.6*,23.8,71.6*,16.2,61.0*,TIM10 conf=66.2*
Cc1sc(NC(=O)c2ccco2)c(CN2CCN(c3ccccn3)CC2)c1C,27.1,-20.2,59.1*,19.9,3.2,48.1*,32.5*,54.9*,
Clc1ccc(/C(Cc2nc3ccccc3[nH]2)=N\Nc2ccccc2)cc1,55.9*,-29.5,52.9*,89.8*,30.6,46.2*,21.6,45.2*,TIM10 conf=56.0*
Cc1ccc(C(=O)NC(=S)NNC(=O)c2ccccc2[N+](=O)[O-])cc1,46.9*,-30.7,61.0*,·,10.5,46.7*,42.5*,49.2*,TIM10 conf=61.0*
CC1=C(C)/C(=N\OC(=O)/C=C/c2ccccc2)C=CC1=O,6.1,12.9,21.0,3.1,4.8,27.1,·,·,
COC(=O)c1cc(NC(=O)c2cc(-c3ccccc3Cl)oc2C(F)(F)F)ccc1N1CCOCC1,12.5,1.4,4.2,13.3,10.6,-3.0,·,·,
COc1cc(OC)c(C(=O)/C=C/c2ccccc2)c(O)c1O,39.4,-34.8,58.3*,1.6,11.4,50.8*,32.4*,62.9*,
c1csc(CSc2nc3ccccc3s2)c1,7.6,5.2,16.7,15.2,16.5,5.7,·,·,
O=C(NC(=S)Nc1cccc(Cl)c1Cl)C1CC1,41.1*,-7.5,51.5*,6.2,20.5,43.4*,15.9,32.1,TIM10 conf=23.9
Nc1nc2c(s1)COc1ccccc1-2,7.6,-10.6,1.2,-10.6,8.2,-3.4,·,·,
O=S(=O)(c1ccc2c(c1)OCCO2)N1CCN(Cc2ccc3c(c2)OCO3)CC1,50.1*,·,60.2*,7.1,9.4,46.5*,45.5*,63.0*,TIM10 conf=51.1*
Nc1nc(Nc2ccc(Cl)cc2)nc2ccccc12,68.5*,35.5,57.9*,·,40.2,67.3*,57.1*,55.0*,TIM10 conf=67.4*
SMILES,TIM10 inh,PfHsp90 set2,tim23-1 inh,SKKanGAS inh,NALP3 yeast inh,tim10-1 inh,tim10-1 confirm,tim23-1 confirm,others
CCn1ccc(C(=O)Nc2ncc(C)s2)n1,4.9,4.9,7.3,13.4,15.1,-8.7,·,·,
Cc1occc1C(=O)N/N=C/C1=C(N2CCOCC2)C(=C/c2ccc(Cl)cc2Cl)/CC1,·,-0.6,·,·,·,·,·,·,
CC12CCC(C(=O)Nc3ccc(Br)cn3)(OC1=O)C2(C)C (stereo not drawn),-0.9,·,11.5,-1.5,31.8,1.5,·,·,
COc1ccccc1-c1cc(C(=O)N/N=C/c2ccc(C)s2)c2ccccc2n1,27.5,2.1,61.2*,14.6,11.3,41.9*,29.2,65.0*,
COc1ccccc1CNC(=O)Nc1cccs1,27.5,-15.8,17.5,8.2,13.5,21.8,·,·,
CCCCCCCCCCOC(=O)Cn1c(COc2ccc(Cl)cc2)[n+](C)c2ccccc21,54.9*,106.1*,91.6*,108.4*,18.1,96.6*,92.4*,90.8*,TIM10 conf=53.6*
Cc1cccc(NC(=O)CCC(=O)N/N=C/c2cc([N+](=O)[O-])ccc2O)c1,17.4,2.5,0.4,-28.4,24.0,1.6,·,·,
O=C(OCC(=O)c1ccc(Cl)s1)c1cnccn1,8.0,-21.6,14.4,12.8,11.0,10.2,·,·,
COc1cc(/C=C(/C#N)C(=O)NCc2ccccc2)cc(OC)c1OC,34.0,-27.0,62.6*,-6.5,14.6,55.0*,49.1*,60.5*,
NC(=O)COc1ccc(NC(=O)CC23CC4CC(CC(C4)C2)C3)cc1,-0.5,4.7,8.8,0.0,10.5,-7.9,·,·,
O=C1C=CC(=O)N1c1cccc(-c2ccccc2)c1,95.0*,106.8*,51.3*,22.1,38.1,95.1*,97.5*,97.8*,TIM10 conf=99.2*
O=C1CS(=O)(=O)N(Cc2ccccc2F)c2ccc(Br)cc21,31.6,-32.9,71.9*,·,·,40.6*,47.5*,61.0*,
Cc1ccc(NC(=O)c2cc(C)n(-c3cccc(C)c3)c2C)cc1,33.8,-13.1,43.4,-1.6,18.1,15.6,·,·,
Fc1ccc(Nc2nnc(C(F)(F)F)s2)cc1Cl,55.8*,-19.2,77.2*,27.5,4.3,68.8*,83.5*,85.2*,TIM10 conf=41.6*
NS(=O)(=O)c1cccc(NC(=O)COC(=O)CCN2C(=O)c3ccccc3C2=O)c1,3.5,4.3,-6.3,·,-1.5,-11.5,·,·,
CCOC(=O)CSc1c(-c2ccc(Cl)cc2)[nH]c2ccccc12,36.5,0.3,26.9,-4.6,14.2,25.1,·,·,

# Screening data from PubChem.
